Compound activity from PubChem BioAssay.
Pf growth 96h = P. falciparum growth inhibition at 96 hours; Potency, µM (doses to about 28.7 µM), usual class: inhibitors; 320,000 compounds, 6.9% hits; P. falciparum luciferase reporter growth, 96 h; AID 504834
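Plates of compound plus infected erythrocytes (2% hematocrit, 0.05% parasitemia final) incubate 96 hours, 37 C, 5% CO2. Detection reagent added; reduced luminescence from the parasites' luciferase reporter flags inhibition.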
Pf growth 48h = P. falciparum growth inhibition at 48 hours (one generation). Potency, µM (titrated, usually from 28.7 µM), usual class: inhibitors. 310,000 compounds, 5.9% hits. P. falciparum luciferase growth in erythrocytes, 48 h
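Growth was read as firefly luciferase luminescence after a 48 h, 37 C, 5% CO2 exposure of compounds to reporter-bearing P. falciparum cultures (0.1% parasitemia, 2% hematocrit final) in Albumax-supplemented RPMI 1640.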
Cycloheximide cs = counter-screen hit for Shiga toxin inhibitors, cycloheximide; cell reporter, cycloheximide protein synthesis inhibition counterscreen; max response, %; 300,000 compounds, 12% hits; AID 2314; in the data active means max response mostly above about 13%, no sharp cut-off; inactive means mostly below about 14%; further: read at 38.3 µM for the half of the compounds with a filed dose
Shiga inhibitor = Shiga toxin inhibition. inhibition, % at 38.7 µM. 290,000 compounds, 9.2% hits. AID 2315. Vero cells, Shiga toxin protein synthesis inhibition reporter; in the data active means inhibition mostly above about 28%, no sharp cut-off; inactive means mostly below about 43%
Sm TGR inh = S. mansoni TGR enzyme inhibition; Q962Y6; purified TGR, DTNB reduction, TNB absorbance 405 nm; Potency, µM (top dose mostly 114 µM), usual class: inhibitors; 360,000 compounds, 3% hits; further: nearly all actives have a fitted effect of over 60% in size
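Kinetic colorimetric format: TGR-catalysed, NADPH-driven DTNB reduction monitored via TNB absorbance. Enzyme dispensed at 20 nM; compound exposure 15 min at room temperature before reaction start.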
NS1 function inh = inhibitors of influenza NS1 protein function; Potency, µM (series often up to 46.1 µM); 270,000 compounds, 0.4% hits; AID 2326; calls by dose curve; further: actives are rising curves; nearly all actives have a fitted effect of over 50% in size
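Recovery from NS1-induced slow growth read by OD600 in budding yeast switched to galactose assay medium (pH 6.0, -URA) at 1:100 dilution. Compound 23 nl per well; the matching strain lacking NS1 serves as control.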
Of the large screens only hits and unclear results are named; the others gave an inactive call. This is a sample that favours compounds with a hit; in the whole collection about 21% have one here. Unless noted, the call rests on the fitted dose curve; in most records, active means well fitted curve in the direction sought with a large enough effect; inconclusive means small, poorly fitted or top-dose-only effect, or another doubt; inactive means no such curve, though single readings can be large; an effect the other way counts as inactive or inconclusive.

O=C(O)c1cc2c(cn1)[nH]c1ccccc12	none
C=CCNc1oc(-c2cccs2)nc1C#N	Cycloheximide cs 19, Shiga inhibitor 51 (no result: Pf growth 96h)
CCN(CC)CCC(=O)N1c2ccccc2Sc2ccc(C(F)(F)F)cc21	none (no result: Cycloheximide cs, Shiga inhibitor, Sm TGR inh, NS1 function inh)
COc1ccc(C2=NN(c3nc(-c4ccc(CNC(C)=O)cc4)cs3)C(c3ccco3)C2)cc1 (stereo not given)	Pf growth 96h inconclusive, Pf growth 48h 3.7µM
COc1ccc(CNS(=O)(=O)c2ccc3c(c2)C(C)(C)C(=O)N3C)cc1OC	none (no result: Pf growth 96h, Pf growth 48h, Cycloheximide cs, Shiga inhibitor, NS1 function inh)
COc1ccc(Cc2nc(-c3ccccc3)no2)cc1	Cycloheximide cs 36, Shiga inhibitor 42
COc1ccc(OC)c(CNC(=O)CCn2nc(C)c3c(C)n(-c4ccccc4)nc3c2=O)c1	none
O=C(COc1ccc(Br)cc1)Nc1ccc(NC(=O)c2ccccc2)cc1	Pf growth 96h inconclusive
O=[N+]([O-])c1ccc(CNc2ccc(F)cc2)s1	none
COc1ccc(-c2cc(-c3ccccc3)no2)cc1	none (no result: Cycloheximide cs, Shiga inhibitor, NS1 function inh)
O=C(NCCc1ccccc1)C1CCC(CNc2c(N3CCCCC3)c(=O)c2=O)CC1 (stereo not given)	Pf growth 96h 12µM
O=C(CN1C(=O)NC2(CCCCC2)C1=O)Oc1ccc2c(C(F)(F)F)cc(=O)oc2c1	Sm TGR inh 39.8µM (no result: Cycloheximide cs, Shiga inhibitor, NS1 function inh)
CCOc1cc(CNc2ccc(N3CCCC3)cc2)cc(Cl)c1OC	Pf growth 96h 5.2µM, Pf growth 48h 2.9µM, Shiga inhibitor 41, Sm TGR inh 25µM
CC(=O)c1cccc(CN2CCc3ccc(NC(=O)C4CCCO4)cc3C2)c1 (stereo not given)	none
CCc1ccccc1NC(=O)c1onc(C)c1Cl	none (no result: Pf growth 48h)
Cc1cc(C)n(-c2ccc(C(=O)OC(C)C)cc2)n1	Cycloheximide cs 20
NS(=O)(=O)c1ccc(NC(=O)/C=C/c2ccco2)cc1	Sm TGR inh 6.3µM (no result: NS1 function inh)
COc1cc(OC)c2ccc(=O)oc2c1C(CC(=O)N1CCOCC1)c1ccc(N(C)C)cc1 (stereo not given)	Pf growth 96h inconclusive, Pf growth 48h inconclusive
Cc1ccc(C(=O)NC2CCCCNC2=O)cc1C (stereo not given)	Cycloheximide cs 38, Shiga inhibitor 64
Cc1ccc(C(=O)NC2CCSC2=O)cc1 (stereo not given)	none (no result: Pf growth 96h)
Cc1ccc(OCc2cc(C(=O)N3CCN(c4ccccc4)CC3)no2)cc1C	Cycloheximide cs 41, Shiga inhibitor 59
CC(C)(C)c1cnnn1-c1ccc(C(=O)CCl)cc1	Sm TGR inh 8.91µM
O=C(Cc1ccccc1)c1ccc(Cl)cc1	Cycloheximide cs 32.1, Shiga inhibitor 60.1
CC/C(=C(\c1ccc(O)cc1)c1ccc(OCCN(C)C)cc1)c1ccccc1	none (no result: Pf growth 96h, Pf growth 48h)
CSCCOC(=O)c1[nH]c2c(c1C)C(=O)CC(c1ccco1)C2 (stereo not given)	Pf growth 96h 3.7µM, Pf growth 48h inconclusive, Sm TGR inh inconclusive
C=CCN1C(=O)C(O)(CC(=O)c2ccc(OC)cc2OC)c2cc(Br)ccc21 (stereo not given)	Pf growth 48h 12µM
COc1cccc(C2=NN(C(=O)c3ccco3)C(c3ccco3)C2)c1 (stereo not given)	Cycloheximide cs 29, Shiga inhibitor 72, Sm TGR inh inconclusive
COc1cc(C2C(C#N)=C(N)OC3=C2C(=O)CCC3)cc2c1OCO2 (stereo not given)	none (no result: Pf growth 48h)
COc1ccc(C)cc1N(C(=O)c1snc(C(N)=O)c1N)C(C(=O)NC1CCCCC1)c1ccc(C)o1 (stereo not given)	Pf growth 96h inconclusive, Pf growth 48h 9.28µM
COc1ccc(NC(=O)CCn2cnnn2)cc1	none (no result: Pf growth 96h, Pf growth 48h, Cycloheximide cs, Shiga inhibitor, NS1 function inh)
Cc1ccc2cc(/C=N/NC(=O)c3ccc(F)cc3)c(Cl)nc2c1	none (no result: NS1 function inh)
Cc1[nH]c2ccccc2c1C1(O)C(=O)N(Cc2ccc3c(c2)OCO3)c2ccccc21 (stereo not given)	Pf growth 96h 13.1µM
COc1ccc(C(=O)c2coc3ccc(OC(C)=O)cc23)cc1	Cycloheximide cs 27, Shiga inhibitor 72
COc1ccc(C(=O)Oc2ccc(/C=N/NC(=O)c3cccnc3)cc2OC)cc1	none (no result: Cycloheximide cs, Shiga inhibitor, NS1 function inh)
O=C(NCc1ccccn1)C(=O)N/N=C/c1ccc2c(c1)OCO2	Pf growth 96h 4.65µM, Shiga inhibitor 50.2
Nc1ncnc2c1nc(SCCO)n2Cc1ccccc1	none (no result: NS1 function inh)
O=C(Nc1nc2ccccc2s1)c1ccc(Cl)s1	Cycloheximide cs 32, Shiga inhibitor 86 (no result: Pf growth 48h)
CC(=O)Nc1ccccc1NC(=O)C/C(C)=N/NC(=O)c1ccncc1	none (no result: Sm TGR inh)
COC(=O)c1ccc(CSc2nnc(N)s2)cc1	Cycloheximide cs 21
Cc1cccc(CCNC(=O)C2CCC(CNc3c(N4CCCC4)c(=O)c3=O)CC2)c1 (stereo not given)	Pf growth 96h 9.3µM (no result: Pf growth 48h)
Cc1cc(C)nc(N(C#N)CCOc2ccc(Cl)cc2)n1	Pf growth 96h inconclusive, Pf growth 48h inconclusive, Cycloheximide cs 16, Shiga inhibitor 39
CCc1ccc(NC(=O)C(C)n2nnc3sc(-c4ccccc4)cc3c2=O)cc1 (stereo not given)	none (no result: Pf growth 96h, Pf growth 48h, Cycloheximide cs, Shiga inhibitor, NS1 function inh)
COc1ccc(/C(C)=N\Nc2nc(-c3ccccc3)cc(=O)[nH]2)cc1	Pf growth 96h 0.586µM, Pf growth 48h 0.928µM
COc1ccccc1Nc1nn2c(=O)c3ccc(C(=O)NC4CCC(C)CC4)cc3nc2s1 (stereo not given)	none (no result: Pf growth 96h, Pf growth 48h, Cycloheximide cs, Shiga inhibitor, NS1 function inh)
Cc1ccc(Nc2nc(NCc3ccco3)c3ccccc3n2)cc1	Cycloheximide cs 29.6, Sm TGR inh inconclusive (no result: NS1 function inh)
Cc1ccc(Cl)cc1NC(=O)c1sc2nc(-c3ccccc3)cn2c1C	none (no result: Pf growth 96h, Pf growth 48h, Cycloheximide cs, Shiga inhibitor, NS1 function inh)
Cc1ccc(-c2nnc(N3CCOCC3)c3ccccc23)cc1S(=O)(=O)N(C)C	Pf growth 48h inconclusive
CSc1ccccc1OCc1cc(C(=O)N2CCNC(=O)C2)no1	Pf growth 96h inconclusive
COc1cc2c(cc1OC)C(C)N(C(=O)c1ccc(C)o1)CC2 (stereo not given)	none
COc1cccc(CNC(=O)c2nn(-c3ccccc3Cl)nc2CO)c1	none (no result: Pf growth 96h, Pf growth 48h, Cycloheximide cs, Shiga inhibitor, NS1 function inh)
O=C(N/N=C1\CCc2ccccc21)c1ccccc1O	Cycloheximide cs 49.0, Shiga inhibitor 79.9
COc1ccccc1NC(=O)CCc1nnc2ccc(N3CCCCC3)nn12	Pf growth 96h 4.1µM
O=C(Nc1ccc(F)cc1)C1CCN(S(=O)(=O)c2cccs2)CC1	Pf growth 48h inconclusive (no result: NS1 function inh)
COC(=O)c1ccccc1NC(=O)NCc1ccccn1	Pf growth 48h inconclusive
CCOC(=O)c1c(C)[nH]c(CCC(=O)NCc2ccc(F)cc2)c1C	none (no result: Pf growth 96h, Pf growth 48h, Cycloheximide cs, Shiga inhibitor, NS1 function inh)
O=C1CC(N2CCOCC2)=NN1c1ccc([N+](=O)[O-])cc1	Pf growth 96h inconclusive, Pf growth 48h inconclusive, Cycloheximide cs 18
Cc1cnc(C(=O)Nc2nnc(C3CC3)s2)cn1	Cycloheximide cs 31.9
COc1ccc(C2Nc3cccc4cccc(c34)N2)cc1	Pf growth 48h inconclusive (no result: Sm TGR inh)
O=C(Nc1ccc(S(=O)(=O)Nc2ccccc2)cc1)C1COc2ccccc2O1 (stereo not given)	Pf growth 96h 0.47µM, Pf growth 48h inconclusive
